Among the data in ChEMBL document CHEMBL4513216, “Probing the Open Global Health Chemical Diversity Library for Multistage-Active Starting Points for Next-Generation Antimalarials” (ACS Infect Dis, 2020) are INHIBITION values, retold here.

Out of some 69,000 compounds screened, about 8,600 (12%) showed an effect of 50% or more. The sample as a whole holds a higher share of strong results than the screen did.

This assay deals with Plasmodium berghei. Briefly: Screen against P. berghei liver stage (PbLuc), transformed with Luciferase, at 10uM. The format is functional, HepG2. Particulars: tested at 10 uM.
In the case of `O=C1[C@H]2CN(c3ncccn3)C[C@H]2CN1CCN1CCCC1`, the INHIBITION is reported as 19.5%.

With `Cc1noc(CN(C)Cc2ccc3c(c2)OCO3)n1`, the INHIBITION is given as 19.2%.

Regarding `Cc1nn(CCN2CCSCC2)cc1CNCc1ccccn1`, the INHIBITION is reported as 23.5%.

For `Cc1nc(O)c2nnn(C[C@H]3CCCN3C(=O)c3ccccc3F)c2n1`, the INHIBITION amounted to 28%.

For `Cn1nc(N2CCCC(C(=O)Nc3nc4ccccc4s3)C2)ccc1=O` (stereo not given), the INHIBITION is given as 82.2%.

As for `CCN(Cc1ccncc1)c1nc(C)nc2oc(C)nc12`, the INHIBITION came to 40.6%.

`Cc1ccccc1CC(=O)N1CC[C@@](O)(CNS(C)(=O)=O)[C@H](O)C1`: the INHIBITION came out at 0.301%.

As to `N#Cc1ccc(CNC(=O)NCCC(=O)NC2CCCC2)c(F)c1`, the INHIBITION turned out to be 17.1%.

As to `COCc1nnc2n1CCN(Cc1ccoc1)C2`, the INHIBITION worked out at 33%.

Regarding `O=C(O)CNc1cc(-c2nccnc2N2CCCC2)c2cc[nH]c2n1`, the INHIBITION is 51.8%.

In the case of `Clc1ccccc1Cn1cc(CNC2CCc3ncnn3C2)cn1` (stereo not given), the INHIBITION came to -12.1%.

For the compound `CNC(=O)N1CC[C@@H]2CN(Cc3cccc(OC)c3)S(=O)(=O)[C@@H]2CC1`, the INHIBITION came out at 63.8%.

In the case of `COCCCN1C(=O)CC[C@H]2CN(c3nc4ccccc4s3)CC[C@H]21`, the INHIBITION is 41.2%.

As to `Cc1nnc(N2CCc3cnc(C(C)C)nc3C2)c(C#N)c1C`, the INHIBITION is on record as 6.72%.

With `COc1cccc(-c2cc(C(=O)NCCCC(F)(F)F)[nH]n2)c1`, the INHIBITION worked out at -16%.

For `CCNC(=O)CN1CCCC(c2ccc(C(=O)O)cc2)C1` (stereo not given), the INHIBITION was found to be 45%.

As for `O=C(NC1CC1)[C@H]1CC[C@@H]2[C@@H](CCN2CCOCc2ccccc2)O1`, the INHIBITION stood at 10.4%.

Take `CCc1noc(CN2CCCC(Cn3nc(C)nc3C)C2)n1` (stereo not given): the INHIBITION was 18.2%.

For the compound `Cn1cccc1C(=O)N1CCC2(CC1)CN(c1ccccn1)CCO2`, the INHIBITION is reported as 28.5%.

As to `O=C(NCCC1CN(Cc2c[nH]cn2)CCO1)c1ccccc1O` (stereo not given), the INHIBITION was 18.6%.

Turning to `Cn1cccc1C(=O)N1CCC(O)(CN2CCc3ccccc3C2)C1` (stereo not given), the INHIBITION is 20.4%.

In the case of `OCCN1CCN(Cc2coc(-c3ccccc3Cl)n2)CC1`, the INHIBITION is given as -113%.

For the compound `CN(C)c1nccc(-c2c[nH][nH]c2=O)n1`, the INHIBITION amounted to 42.6%.

On to `CCCn1ncc(C(=O)NC(C)c2c(C)nn(CC)c2C)c1C` (stereo not given), for which the INHIBITION was found to be 9.05%.

On to `COc1ccc(-c2nc(CN3CC(n4cc(C)cn4)C3)no2)cc1`, for which the INHIBITION was found to be 90.1%.

As to `CCc1cc(N2CCC(NC(=O)CCC3CCCO3)CC2)ncn1` (stereo not given), the INHIBITION amounted to 37.6%.

In the case of `Cc1c(Cl)cccc1OCC(=O)NC1(C#N)CCSC1` (stereo not given), the INHIBITION is given as 87.2%.

Take `COc1ccc(C2=CCN(C(=O)CN(CC(N)=O)C(C)C)CC2)cc1`: the INHIBITION is 83.2%.

As for `CCNC(=O)NCCCn1nc2ccccn2c1=O`, the INHIBITION came out at -12.2%.

As to `CNC(=O)NCC(=O)N(C)C(c1ccc(Cl)cc1)c1cccnc1` (stereo not given), the INHIBITION is listed as 35.1%.

For `O=C(CCc1ccccn1)NC1CCCN(C2Cc3ccccc3C2)C1` (stereo not given), the INHIBITION is recorded as 51.1%.

With `CCOc1ncccc1C(=O)N1CCCC(n2nc(C)cc2C)C1` (stereo not given), the INHIBITION amounted to 0.0996%.

With `CCS(=O)(=O)N1CCc2c(CN(C)Cc3ccco3)cncc2C1`, the INHIBITION is given as 20.2%.

As to `Cn1cc(NS(=O)(=O)c2ccc(C(F)(F)F)cc2)ccc1=O`, the INHIBITION was 60.5%.

Consider `Cc1nn(C)cc1CN1C[C@H]2CC[C@@H](C1)N(Cc1c(C)noc1C)C2=O`, for which the INHIBITION is -4.4%.

As for `CC(C(=O)NCc1cn2cc(Br)ccc2n1)S(C)(=O)=O` (stereo not given), the INHIBITION is reported as 40.6%.

As for `Fc1cccc(-c2nc(CN3CCCC(Cn4cncn4)C3)co2)c1` (stereo not given), the INHIBITION was 11.9%.

For `CCn1nc(C)c2nc(C(C)C)nc(NCC(C)C)c21`, the INHIBITION is on record as 47.4%.

As to `CC(CCNC(=O)NCCc1ccncc1)c1ccccc1` (stereo not given), the INHIBITION came to 55.9%.

Turning to `CS(=O)(=O)c1cn[nH]c1C1CCCCN1C(=O)c1cnccn1` (stereo not given), the INHIBITION is -21.4%.

Take `O=C(c1ccc[nH]1)N1CCC2(CCCN2Cc2cccnc2)CC1`: the INHIBITION is 4.02%.

For the compound `CCn1cnnc1CNC(=O)N1CCN(c2nccs2)CC1`, the INHIBITION is recorded as 27.8%.

On to `CN1CCn2nc(-c3nc4ccccc4n3C)cc2C1`, for which the INHIBITION was 36.4%.

As to `NCC1CCC(C(NC(=O)c2cccc(F)c2)c2ccccn2)CC1` (stereo not given), the INHIBITION is recorded as 14.4%.

Consider `COc1cccc(-c2c[nH]c(C)n2)c1F`, for which the INHIBITION stood at -114%.

As for `CC(=O)N1CCN(CCNC(=O)c2nc3ccccc3c(=O)[nH]2)CC1`, the INHIBITION stood at -96.2%.

With `COCCC(=O)N1CCN(CC2CC2)c2ncccc2C1`, the INHIBITION was found to be 55.7%.

Take `Cn1cc(CN2CCc3ncnc(N4CCOCC4)c3CC2)cn1`: the INHIBITION turned out to be 5.36%.

As for `NCc1n[nH]c(-c2ccc(F)cc2)n1`, the INHIBITION is -19.7%.

As to `COc1ccc(C[C@H]2CN(C(=O)CS(C)(=O)=O)CC[C@H]2OC)cc1`, the INHIBITION was found to be 33.4%.

Turning to `Cc1ccc2[nH]c(C(=O)N3CCCC3Cn3cccn3)cc2c1` (stereo not given), the INHIBITION is on record as 16.8%.

`CC(C)NC(=O)C1CN(C(=O)Cc2cccc(F)c2)CC12CCOCC2` (stereo not given): the INHIBITION is 10%.

For the compound `Cc1cnn(CCNCc2ccccc2F)c1`, the INHIBITION is on record as -14.6%.

`COCC1CCN(S(=O)(=O)c2ccc(C(=O)NCC(F)F)cc2)C1` (stereo not given): the INHIBITION is recorded as 10.6%.

For `CC(C)N(C)Cc1cnc2n1CCN(C(=O)Cc1cccs1)C2C` (stereo not given), the INHIBITION is listed as -18.5%.
